# PubChem BioAssay (NCATS)
# Results filed as inconclusive are left out. Values without a mark were called inactive. The source made the active and inactive calls. Calls follow the shape of the dose curve; as a rule, active = well fitted cell-killing curve with a large enough effect; inconclusive = small, poorly fitted or top-dose-only effect, or effect the other way; inactive = no such curve, though single readings can be large or run the other way.
# Experiment: Quantitative High-Throughput drug screen in 47 multiple myeloma cell lines against the NCATS MIPE library collection: Karpas25_ECACC cell viability assay (AID 1918968; also: nearly all actives have a fitted effect of over 35% in size)
# Settings: Karpas25 myeloma viability, CellTiter-Glo ATP, 48 h; series mostly up to 45.8 µM; viability (% of control): at the top concentration
# Source text: PI: Beverly A. Mock Ph.D.
# Laboratory of Cancer Biology and Genetics,
# Center for Cancer Research, National Cancer Institute,
# National Institute of Health, Bethesda, Maryland
# Drug resistance and disease progression are common in multiple myeloma (MM) patients, underscoring the need for new therapeutic combinations. […] We hypothesized that effective combinations would reduce MYC expression and enhance p16 activity. […] These preclinical data identify potentially useful drug combinations for evaluation in drug-resistant MM and reveal potential mechanisms of combined drug sensitivity.
# Described herein is the primary MIPE qHTS used to cherrypick compounds. Validated compounds were then further tested for potential synergistic activiy.
# [1] Peat TJ, Gaikwad SM, Dubois W, Gyabaah-Kessie N, Zhang S, Gorjifard S, Phyo Z, Andres M, Hughitt VK, Simpson RM, Miller MA, Girvin AT, Taylor A, Williams D, D'Antonio N, Zhang Y, Rajagopalan A, Flietner E, Wilson K, Zhang X, Shinn P, Klumpp-Thomas C, McKnight C, Itkin Z, Chen L, Kazandijian D, Zhang J, Michalowski AM, Simmons JK, Keats J, Thomas CJ, Mock BA. Drug combinations identified by high-throughput screening promote cell cycle transition and upregulate Smad pathways in myeloma. Cancer Lett. 2023 Aug 1;568:216284. doi: 10.1016/j.canlet.2023.216284. Epub 2023 Jun 24. PMID: 37356470; PMCID: PMC10408729.
# SEQUENCE No. (e.g., 1, 2, 3, etc.); […] (e.g., Cells, Incubation, Reagent, etc.); VALUE and DESCRIPTION.
# 1; Cells; 5 uL; white, solid bottom 1536-well Greiner assay plate.
# 2; Compounds; 23 nL; Kalypsis pin tool (Wako USA) equipped with a 1536-well pin head to transfer to the assay plates.
# 3; Incubation; 48 hours; 37C incubation.
# 4; Reagent;5uL; CellTiter Glo (Promega).
# 5; Detector; 425V; Luminescence; Viewlux PerkinElmer.
# NOTES (numbers refer to Sequence numbers above)
# 1. The cell-based screening methods employed in this study were like those previously published. Briefly, the corresponding myeloma cell lines were screened in 1,536-well plates with 500 cells, 5-uL per well for inhibition of cell viability (assessed by measuring ATP levels with CellTiterGlo).
# 2. NCATS MIPE 4.0 library of approved and investigational drugs were added using the Kalypsis pin tool. Wells treated with DMSO only for 100% viability and media only wells for 0% viability were used as controls.
# 3. The assay plates were covered and incubated for 48 hours in a 37C, 5% CO2 incubator with controlled humidity.
# 4. After 48 hours, CellTilter-GloTM luminescent substrate mix (Promega) reagent was added to the assay plate and plates we incubated for 5 min at room temperature.
# 5. Signal was measured as median relative luminescence units on a ViewLux (PerkinElmer) multiplate reader.
# [1] Heske CM, Davis MI, Baumgart JT, Wilson K, Gormally MV, Chen L, Zhang X, Ceribelli M, Duveau DY, Guha R, Ferrer M, Arnaldez FI, Ji J, Tran HL, Zhang Y, Mendoza A, Helman LJ, Thomas CJ. Matrix Screen Identifies Synergistic Combination of PARP Inhibitors and Nicotinamide Phosphoribosyltransferase (NAMPT) Inhibitors in Ewing Sarcoma. Clin Cancer Res. 2017 Dec 1;23(23):7301-7311. doi: 10.1158/1078-0432.CCR-17-1121. Epub 2017 Sep 12. PMID: 28899971; PMCID: PMC6636827.
# Potency is read from the fitted curve at half-maximal effect.
Compound,Potency,viability (% of control)
NS(=O)(=O)c1cccc2c1C(=O)c1cccc(O)c1C2=O,0.132 µM (active),
CN1C[C@H]2c3ccccc3Oc3ccc(Cl)cc3[C@@H]2C1,,76.7%
NC(=O)c1ccc2nc(-c3ccc(Oc4ccc(Cl)cc4)cc3)[nH]c2c1,4.69 µM (active),
CO[C@H]1C(=O)[C@]2(C)[C@@H](OC)C[C@H]3OC[C@@]3(OC(C)=O)[C@H]2[C@H](OC(=O)c2ccccc2)[C@]2(O)C[C@H](OC(=O)[C@H](O)[C@@H](NC(=O)OC(C)(C)C)c3ccccc3)C(C)=C1C2(C)C,,41.3%
O=C1Nc2ccc(Cl)cc2C(C#CC2CC2)(C(F)(F)F)O1 (stereo not given),20.9 µM (active),
Cc1ccc(C(C)(O)c2nc3ccccc3s2)c(C)c1 (stereo not given),,111%
COc1ccc2cc(-c3nc(-c4ccc(S(C)=O)cc4)[nH]c3-c3ccncc3)ccc2c1 (stereo not given),26.4 µM (active),
CCS(=O)(=O)N1CC(CC#N)(n2cc(-c3ncnc4[nH]ccc34)cn2)C1,,116%
CC(C)=CC[C@@H](O)C1=CC(=O)c2c(O)ccc(O)c2C1=O,5.26 µM (active),
COc1cc2nc(-c3ccc(N4CCN(C)CC4)cc3)nc(NCCN3CCOCC3)c2cc1OC,0.0105 µM (active),
CN1[C@@H]2CCC[C@@H]1CC(NC(=O)c1nn(C)c3ccccc13)C2 (stereo not given in full),,106%
CNC(=O)c1ccccc1Sc1ccc2c(C=Cc3ccccn3)n[nH]c2c1,16.6 µM (active),
COc1ccc(C2CC(c3ccccc3)=NN2c2ccc(S(N)(=O)=O)cc2)cc1 (stereo not given),16.6 µM (active),
O=C(O)CCC1CCC(c2cc(F)ccc2F)(S(=O)(=O)c2ccc(Cl)cc2)CC1 (stereo not given),8.33 µM (active),
CC(=O)N(C)C1(c2ccccc2)CCN(CCC[C@]2(c3ccc(Cl)c(Cl)c3)CCCN(C(=O)c3ccccc3)C2)CC1,16.6 µM (active),
Clc1ccc(C(c2ccc(Cl)cc2)n2cc[n+](CC(OCc3ccc(Cl)cc3Cl)c3ccc(Cl)cc3Cl)c2)cc1 (stereo not given),7.43 µM (active),
O=C(OCC#CCSc1nnc(-c2cccc3ccccc23)o1)c1cc2ccccc2s1,,106%
CC[C@@]1(O)C[C@H](O[C@H]2C[C@H](N(C)C)[C@H](O[C@H]3C[C@H](O)[C@H](O[C@H]4CCC(=O)[C@H](C)O4)[C@H](C)O3)[C@H](C)O2)c2c(cc3c(c2O)C(=O)c2c(O)cccc2C3=O)[C@@H]1C(=O)OC,0.372 µM (active),
Cc1[nH]c(C=C2C(=O)Nc3ccc(S(=O)(=O)Cc4c(Cl)cccc4Cl)cc32)c(C)c1C(=O)N1CCC[C@H]1CN1CCCC1,2.96 µM (active),
CC(C)(Cc1ccc2ccccc2c1)NC[C@@H](O)COc1cccc(Cl)c1C#N,,114%

Compound,Potency,viability (% of control)
CCC(CC)[C@H](NC(C)=O)[C@@H]1[C@H](O)[C@@H](C(=O)O)C[C@@H]1N=C(N)N,,101%
NC(=O)c1cccc(-c2cc(Nc3ccc(OC(F)(F)F)cc3)ncn2)c1,8.33 µM (active),
CN1CCN(CCOc2cc(OC3CCOCC3)c3c(Nc4c(Cl)ccc5c4OCO5)ncnc3c2)CC1,16.6 µM (active),
O=C(Nc1cccc(Br)c1)c1cccc(S(=O)(=O)N2CCCCCC2)c1,18.7 µM (active),
O=C(O)c1ccc(-c2cc3cccnc3c(-c3ccc4nonc4c3)n2)cc1,23.5 µM (active),
COc1cc(O)c2c(c1)C(=O)c1cc(C)cc(O)c1C2=O,,97.2% [at 23.2 µM]
O=c1c(-c2ccc(O)cc2)coc2cc(OC3O[C@H](CO)[C@H](O)[C@H](O)[C@H]3O)cc(O)c12 (stereo not given in full),3.32 µM (active),
CC1(C)CCC2=C(O1)c1ccccc1C(=O)C2=O,5.9 µM (active),
O=C1C[C@@H](c2ccc(O)cc2)Oc2cc(O)cc(O)c21,,85.6%
O=C(NCc1ccccc1)c1csc(Nc2ccncn2)n1,10.5 µM (active),
NC[C@@H]1O[C@@H](O[C@H]2[C@@H](O)[C@H](O[C@@H]3[C@@H](O)[C@@H](N)C[C@H](N)[C@H]3O[C@H]3O[C@H](CN)[C@@H](O)[C@@H](O)[C@H]3N)O[C@H]2CO)[C@H](N)[C@@H](O)[C@@H]1O,,126%
Cc1cc(OCCCc2c(C(=O)O)n(Cc3cccnc3)c3c(-c4c(COc5ccc(N6CCN([S+](C)(=O)[O-])CC6)cc5)nn(C)c4C)cccc23)cc(C)c1Cl,20.9 µM (active),
O=C1C(Cl)=C(NCCN2CCOCC2)C(=O)c2ncccc21,2.64 µM (active),
NS(=O)(=O)c1ccc(NC2=CC(=O)c3ccccc3C2=O)cc1,0.833 µM (active),
c1ccc2c(Cc3c[nH]c4ccccc34)c[nH]c2c1,1.05 µM (active),
CO[C@H]1C[C@@H]2CC[C@@H](C)[C@@](O)(O2)C(=O)C(=O)N2CCCC[C@@H]2C(=O)O[C@H]([C@H](C)C[C@@H]2CC[C@H](OCCO)[C@H](OC)C2)CC(=O)[C@H](C)C=C(C)[C@@H](O)[C@@H](OC)C(=O)[C@H](C)C[C@H](C)C=CC=CC=C1C,1.05 µM (active),
CCOC(=O)O[C@]1(C(=O)OCCl)CC[C@@H]2[C@H]3CCC4=CC(=O)C=C[C@]4(C)[C@@H]3[C@@H](O)C[C@@]21C,0.526 µM (active),
CCCCCN(C)CCC(O)(P(=O)(O)O)P(=O)(O)O,,116%
CC(C)OC(=O)CCCC=CC[C@@H]1[C@H](C=C[C@@H](O)COc2cccc(C(F)(F)F)c2)[C@H](O)C[C@@H]1O,16.6 µM (active),
O=c1cc(-c2ccc(O)cc2)oc2cc(O)cc(O)c12,10.5 µM (active),
